S aureus QS inh = blocks AIP-induced quorum sensing reporter in S. aureus; S. aureus RN6390 RNAIII-GFP reporter, flow cytometry 3 h; AID 527; inhibition, % at 2 µM; 24,000 tested, 0.3% active;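 active = share of bacteria positive for the green fluorescent reporter and its mean brightness both inhibited by 50% or more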;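 also: 0% = AIP-stimulated control and 100% = unstimulated bacteria without AIP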
Prostate diff = activators of LNCaP prostate cell differentiation. flow cytometry side scatter, 4 d. side scatter shift, % at 10 µM. 24,000 tested, 0.56% active;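 active = side scatter shift above 30%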;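 also: androgen-responsive LNCaP prostate cancer cells in charcoal-stripped serum medium; percent of cells past a gate set so DMSO wells show 10% shift; higher shift means more granular cells and more differentiation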
FPRL1 ligand = binds the human formylpeptide receptor-like-1 FPRL1; P25090; AID 441; inhibition, % (no concentration beside the values); 24,000 tested, 0.3% active; FPRL1-expressing cells, fluorescent ligand binding inhibition, flow cytometry;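 also: 0% = buffer alone and 100% = receptor blocker peptide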
FPR ligand = human FPR ligand, with FPRL1 counter-screen; P21462; FPR-expressing cells, fluorescent ligand binding, flow cytometry; inhibition, % (no concentration beside the values); 24,000 tested, 0.74% active; AID 440;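 also: 0% = buffer wells and 100% = receptor blocker peptide wells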
Target sequence (P21462 whole entry, looked up): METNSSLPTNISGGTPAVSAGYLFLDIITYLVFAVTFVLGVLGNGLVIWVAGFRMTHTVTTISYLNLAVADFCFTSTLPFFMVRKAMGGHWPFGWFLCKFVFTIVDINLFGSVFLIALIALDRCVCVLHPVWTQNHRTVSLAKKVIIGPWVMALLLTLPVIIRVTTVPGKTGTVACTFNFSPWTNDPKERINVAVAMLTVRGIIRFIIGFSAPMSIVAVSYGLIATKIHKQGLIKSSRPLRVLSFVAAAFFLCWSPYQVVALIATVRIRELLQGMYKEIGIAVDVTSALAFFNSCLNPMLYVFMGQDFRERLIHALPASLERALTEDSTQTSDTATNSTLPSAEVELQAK
* hit, by the source's call; ? = inconclusive; nt = no result shown. Most compounds without a hit are left out; they make up all but 1.4% or so of the library. Rule as the data show it, unless noted: active = inhibition above about 30%; inconclusive = no clear call, values can overlap the other calls; inactive = below that.

SMILES | S aureus QS inh | Prostate diff | FPRL1 ligand | FPR ligand
COC(=O)c1ccc(C2/C(=C(/O)c3ccc(OC)cc3)C(=O)C(=O)N2Cc2ccco2)cc1 (stereo not drawn) | nt | nt | 5 | 38*
COC(=O)Cn1c2c(c3cc(C)ccc31)CCCC2 | 1 | 9 | 2 | 8
CC(C)c1ccc(-c2nc(N3CCCCC3)[nH]c(=O)c2C#N)cc1 | 0 | 7 | -6 | -27
N#Cc1c(C(F)(F)F)cc(-c2ccccc2)nc1SCc1nc(N)nc(N2CCOCC2)n1 | -4 | 13 | 47* | ?
CC(=O)Nc1nc(C)c(-c2csc(Nc3ccc(O)cc3)n2)s1 | 0 | 19 | -7 | -6
O=C(NCC(c1cccnc1)N1CCN(c2ccccc2F)CC1)c1cccc(Cl)c1 (stereo not drawn) | 59* | 1 | -2 | -2
CCN(CC)CCn1c2ccccc2c2nc(C)sc21 | -1 | 13 | 0 | 4
CCC(=O)O[C@@H]1CC(=O)O[C@H](C)CC=CC=C[C@@H](O)[C@H](C)C[C@H](CC=O)[C@H](O[C@H]2O[C@H](C)[C@@H](O[C@H]3C[C@@](C)(O)[C@@H](OC(=O)CC)[C@H](C)O3)[C@H](N(C)C)[C@H]2O)[C@H]1OC | 51* | 9 | 0 | -4
CCOc1ccc(NC(=O)C2CCCN(S(=O)(=O)c3c(C)n[nH]c3C)C2)cc1 (stereo not drawn) | -3 | 2 | 4 | 4
COc1ccc(-n2c(Cc3cccn3C)nnc2SCC(=O)Nc2ccc(C(C)=O)cc2)cc1 | -1 | 7 | 12 | 4
CC1CCN(c2nc(-c3ccccc3)c(C#N)c(=O)[nH]2)CC1 | 3 | 4 | 1 | 35*
CC(C)CC(=O)Nc1ccccc1-c1nnn(CC(=O)N2CCOCC2)n1 | 0 | 4 | -1 | -7
O=C(NCc1cccnc1)C1c2ccccc2C(=O)N1Cc1ccco1 (stereo not drawn) | 1 | 9 | -1 | 0
CCCN(CCC)CCNC(=O)C1CCN(Cc2nc(-c3ccc(Cl)cc3)oc2C)CC1 | -2 | 87* | -2 | 4
Cc1ccc(Nc2nc(C3CC3)cs2)cc1 | -6 | 14 | 8 | 34*
CCOc1cc(C(=O)NCc2nnc(SCC(=O)OC)n2C)cc(OCC)c1OCC | 2 | 2 | 75* | 9
COc1ccc2ccccc2c1C1CC(=O)N2CN(Cc3ccco3)CSC2=C1C#N (stereo not drawn) | -1 | 5 | -3 | 1
O=C(NCC(c1cccnc1)N1CCOCC1)c1cccc(Cl)c1 (stereo not drawn) | -2 | nt | -3 | 1
CCOC(=O)CSc1nnc(CNC(=O)c2cc(OCC)c(OCC)c(OCC)c2)n1C | -2 | 3 | 51* | -6
O=C(O)CCCCCCC1C(=O)NC(=O)N1CCC(O)C1CCCCC1 (stereo not drawn) | 1 | 3 | -2 | 4
CCOc1ccc(NC(=O)C2CCCN(S(=O)(=O)c3c(C)nn(C)c3C)C2)cc1 (stereo not drawn) | 96* | 12 | 0 | -12
CCOc1ccc(C2CC(c3ccc(F)cc3)n3ncnc3N2)cc1 (stereo not drawn) | 1 | 10 | 13 | 18
COC(=O)Nc1sccc1C(=O)Nc1sccc1C(=O)OC | -2 | 32* | 5 | -3
CC[C@H]1OC(=O)C[C@@H](O)[C@H](C)[C@@H](O[C@@H]2O[C@H](C)C[C@H](N(C)C)[C@H]2O)[C@@H](CC=O)C[C@@H](C)C(=O)C=C[C@]2(C)O[C@H]2[C@@H]1C | 51* | 15 | 10 | 8
Cc1ccccc1-n1c(Cn2c(=O)sc3ccccc32)nnc1SCC(N)=O | -2 | 7 | 6 | 4
SMILES | S aureus QS inh | Prostate diff | FPRL1 ligand | FPR ligand
CCN1CCN(CCNC(=O)C2CCCN(Cc3nc(-c4cccc(Cl)c4)oc3C)C2)CC1 (stereo not drawn) | 0 | 44* | -1 | -1
Cc1noc(/C=C/c2ccco2)c1S(=O)(=O)N1CCC(C(=O)NCc2ccco2)CC1 | -2 | 11 | 1 | 6
COC(=O)c1nnn(CC(=O)Nc2cccc(OC)c2)c1C(=O)OC | 0 | 6 | 6 | 9
Cc1ccc2c(c1)c1c(n2CC(O)CNC(CO)(CO)CO)CCCC1 (stereo not drawn) | 0 | 30* | 0 | -4
CC(C)C1CC(O)(C2(O)CCCCC2)ON1 (stereo not drawn) | -1 | 14 | 2 | -5
O=C(Nc1nc2c(s1)CCc1ccccc1-2)c1cccs1 | 79* | 2 | -14 | -5
Cc1cc(NC(=O)CSc2nnc(Cn3c(=O)sc4ccccc43)n2-c2ccccc2C)no1 | -2 | 29 | 16 | 36*
CCOC(=O)N1CCC(NC(=O)C2CCCN(Cc3nc(-c4cccc(Cl)c4)oc3C)C2)CC1 (stereo not drawn) | 0 | 4 | 0 | 0
Cc1cccc2cc(C#N)c(SCCN3CCCCC3)nc12 | 25 | 40* | -3 | 2
COC(=O)c1oc2ccc(Br)cc2c1NC(=O)CN1CCN(C)CC1 | -3 | 31* | 9 | 0
O=C(NC1CCCCC1)C1CCCN1C(=O)NCc1ccccc1 (stereo not drawn) | 1 | 5 | 1 | -3
CCOC(=O)CSc1nnc(CNC(=O)c2cc(OC)c(OC)c(OC)c2)n1C | 26 | 7 | -2 | 2
COc1cccc(CNC(=O)C2CCN(c3cnccn3)CC2)c1 | -2 | 6 | 8 | 18
O=C(NC1CCCC1)C1CC1c1ccccc1 (stereo not drawn) | 0 | 5 | 46* | 26
COc1ccc2ccccc2c1C1CC(=O)N2CN(C3CCCCC3)CSC2=C1C#N (stereo not drawn) | -2 | 3 | 2 | 64*
COc1ccc(NC(=O)C(c2ccc(C)cc2)N(C)C(=O)c2cnccn2)cc1 (stereo not drawn) | 3 | 6 | 38* | 18
COc1ccc(/C(O)=C2/C(=O)C(=O)N(CCN3CCOCC3)C2c2ccc(C)cc2)cc1 (stereo not drawn) | nt | nt | 31* | 26
COc1ccc(-c2cc(C(F)(F)F)nc(N3CCN(Cc4ccccc4)CC3)n2)cc1OC | 3 | 4 | 75* | 8
COc1ccc(Nc2nc(N3CCCC3)c3ccccc3n2)cc1 | 1 | 50* | 4 | 6
O=C(CCn1c(=S)[nH]c2ccccc2c1=O)N1CCN(c2ccccn2)CC1 | 13 | 5 | -2 | 3
Cc1noc(/C=C/c2ccco2)c1S(=O)(=O)N1CCC(C(=O)N2CCc3ccccc3C2)CC1 | -2 | 43* | -6 | -4
CC(C)NC(=O)CSc1nnc(-c2ccc(C(C)(C)C)cc2)n1C | 5 | 3 | 4 | -5
CCOCCCNC(=O)C(NC(=O)c1cnccn1)c1ccc(OC)cc1 (stereo not drawn) | -1 | 4 | 25 | 23
C=CCOc1ccc(/C(O)=C2/C(=O)C(=O)N(CCN3CCOCC3)C2c2ccc(C)cc2)cc1 (stereo not drawn) | nt | nt | -6 | -6
CSc1nc2ccc3nc(NC(=O)c4cccs4)sc3c2s1 | 0 | 25 | -7 | 6
Cc1cccc(NC(=O)C2CCCN(C(=O)Nc3ccccc3)C2)c1C (stereo not drawn) | 1 | 7 | 14 | 2
Cc1oc(-c2ccc(Cl)cc2)nc1CN1CCC(C(=O)NCc2cccnc2)CC1 | -3 | 17 | 1 | -3
